# Unmarked numbers belong to inactive results. For some assays here: Entries with a potency or affinity are not part of this list. Active and inactive are the calls of the source. Unless noted, no rule for the calls is given here.
# Columns and labels:
# [1] = antimalarial activity against Dd2 strain (AID 2302;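 active = growth inhibition above 50% at the single 2 µM test dose, taken to imply half-maximal potency below 2 µM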;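 also: 0% = DMSO untreated growth and 100% = chloroquine plus artemisinin killed control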); details: P. falciparum Dd2 in RBCs, LDH growth readout, 72 h; at 2 µM; stronger effect = higher value
# [2] = human hepatoma cell viability loss – ATP luminescence, cytotoxicity control for P. falciparum antimalarial project, primary screen (AID 2303;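 active = inhibition above 50%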;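 also: 0% = DMSO wells and 100% = digitonin-killed cells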); details: HepG2 viability, 24-48 h, at 10 µM, stronger effect = higher value
# [3] = molecular target: L-lactate dehydrogenase (Plasmodium falciparum (isolate CDC / Honduras)) (UniProt Q27743); assay: PfLDH activity inhibition – cell lysate, 3D7 strain, counter-screen for P. falciparum growth inhibition project (AID 2304);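 also: 0% = vehicle and 100% = reference inhibitor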; details: P. falciparum 3D7 crude extract, LDH APAD/NBT absorbance; at 2 µM; stronger effect = higher value
# Sequence of L-lactate dehydrogenase (Plasmodium falciparum (isolate CDC / Honduras)) (Q27743 whole entry, looked up): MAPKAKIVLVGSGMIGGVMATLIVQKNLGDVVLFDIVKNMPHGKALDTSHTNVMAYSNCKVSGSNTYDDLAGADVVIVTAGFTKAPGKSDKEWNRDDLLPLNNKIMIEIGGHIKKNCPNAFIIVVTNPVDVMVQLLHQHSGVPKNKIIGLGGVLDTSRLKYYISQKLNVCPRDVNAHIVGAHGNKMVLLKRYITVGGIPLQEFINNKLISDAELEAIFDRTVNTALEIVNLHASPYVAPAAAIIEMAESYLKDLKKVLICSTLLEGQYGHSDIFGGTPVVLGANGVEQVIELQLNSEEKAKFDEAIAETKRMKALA
# [4] = inhibition of 3D7 malaria parasite growth – strain 3D7 (AID 2306);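 also: 0% = DMSO wells and 100% = chloroquine plus artemisinin control wells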; details: P. falciparum 3D7 erythrocytic growth, LDH absorbance, 72 h; at 2 µM; stronger effect = higher value
# [5] = molecular target: Calcium-dependent protein kinase 1 (Plasmodium falciparum (isolate 3D7)) (UniProt P62344); assay: PfCDPK1 kinase inhibitors, biochemical, TCAMS library (AID 1159585; cut-off not given, nearly all actives have IC50 up to about 0.98 µM;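 also: inhibitors leave more ATP so luminescence rises with inhibition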); details: recombinant PfCDPK1, Kinase-Glo ATP depletion luminescence
# Sequence of Calcium-dependent protein kinase 1 (Plasmodium falciparum (isolate 3D7)) (P62344 whole entry, looked up): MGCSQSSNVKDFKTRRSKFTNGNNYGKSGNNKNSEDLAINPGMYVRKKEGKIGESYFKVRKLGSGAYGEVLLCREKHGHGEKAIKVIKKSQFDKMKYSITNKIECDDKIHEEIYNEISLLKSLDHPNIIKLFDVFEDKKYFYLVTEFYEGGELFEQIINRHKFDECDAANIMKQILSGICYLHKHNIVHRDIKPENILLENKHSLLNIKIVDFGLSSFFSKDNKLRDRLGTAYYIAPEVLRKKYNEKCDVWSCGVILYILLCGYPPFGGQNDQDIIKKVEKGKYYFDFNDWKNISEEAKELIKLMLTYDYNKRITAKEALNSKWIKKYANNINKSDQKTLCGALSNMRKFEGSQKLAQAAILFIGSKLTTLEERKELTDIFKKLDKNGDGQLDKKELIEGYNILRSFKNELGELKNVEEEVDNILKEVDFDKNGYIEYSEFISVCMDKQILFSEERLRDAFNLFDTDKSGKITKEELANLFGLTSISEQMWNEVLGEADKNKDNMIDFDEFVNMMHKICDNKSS
# [6] = molecular target: Plasmodium falciparum protein kinase 6 (PK6, PF3D7_1337100) (UniProt Q8IDW1); assay: PfPK6 kinase inhibitors, biochemical, TCAMS library (AID 1159586); details: recombinant PfPK6, Kinase-Glo ATP depletion luminescence
# Sequence of Plasmodium falciparum protein kinase 6 (PK6, PF3D7_1337100) (Q8IDW1 1-305): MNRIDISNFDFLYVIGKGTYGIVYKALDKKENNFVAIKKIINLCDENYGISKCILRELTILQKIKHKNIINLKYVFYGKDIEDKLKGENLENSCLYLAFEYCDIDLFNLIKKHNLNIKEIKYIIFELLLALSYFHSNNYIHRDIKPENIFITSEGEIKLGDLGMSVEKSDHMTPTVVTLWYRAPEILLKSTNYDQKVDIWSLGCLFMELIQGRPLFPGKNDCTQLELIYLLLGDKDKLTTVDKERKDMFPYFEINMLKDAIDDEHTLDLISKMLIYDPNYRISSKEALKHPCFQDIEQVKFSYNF
# [7] = molecular target: Protein kinase 7 (PK7), Plasmodium falciparum 3D7 (PF3D7_0213400) (UniProt Q7YTF7); assay: inhibition of Plasmodium PK7 catalytic activity – biochemical, TCAMS antimalarial set, Kinase-Glo luminescence (AID 1159587); details: recombinant PfPK7, Kinase-Glo ATP depletion luminescence
# Sequence of Protein kinase 7 (PK7), Plasmodium falciparum 3D7 (PF3D7_0213400) (Q7YTF7 1-343): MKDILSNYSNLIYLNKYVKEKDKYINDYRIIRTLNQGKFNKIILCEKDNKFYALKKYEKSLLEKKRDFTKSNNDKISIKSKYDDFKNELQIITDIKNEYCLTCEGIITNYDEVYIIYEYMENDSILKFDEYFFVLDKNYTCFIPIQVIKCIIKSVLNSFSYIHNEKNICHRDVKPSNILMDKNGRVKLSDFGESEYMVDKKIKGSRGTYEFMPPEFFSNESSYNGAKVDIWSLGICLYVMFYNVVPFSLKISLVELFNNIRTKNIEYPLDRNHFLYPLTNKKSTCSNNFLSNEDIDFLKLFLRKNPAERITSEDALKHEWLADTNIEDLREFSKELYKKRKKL
# [8] = molecular target: Calcium-dependent protein kinase 4 (Plasmodium falciparum (isolate 3D7)) (UniProt Q8IBS5); assay: PfCDPK4 kinase inhibitors, biochemical, TCAMS library (AID 1159588; cut-off not given, nearly all actives have IC50 up to about 0.91 µM); details: recombinant PfCDPK4, Kinase-Glo ATP depletion luminescence
# Sequence of Calcium-dependent protein kinase 4 (Plasmodium falciparum (isolate 3D7)) (Q8IBS5 whole entry, looked up): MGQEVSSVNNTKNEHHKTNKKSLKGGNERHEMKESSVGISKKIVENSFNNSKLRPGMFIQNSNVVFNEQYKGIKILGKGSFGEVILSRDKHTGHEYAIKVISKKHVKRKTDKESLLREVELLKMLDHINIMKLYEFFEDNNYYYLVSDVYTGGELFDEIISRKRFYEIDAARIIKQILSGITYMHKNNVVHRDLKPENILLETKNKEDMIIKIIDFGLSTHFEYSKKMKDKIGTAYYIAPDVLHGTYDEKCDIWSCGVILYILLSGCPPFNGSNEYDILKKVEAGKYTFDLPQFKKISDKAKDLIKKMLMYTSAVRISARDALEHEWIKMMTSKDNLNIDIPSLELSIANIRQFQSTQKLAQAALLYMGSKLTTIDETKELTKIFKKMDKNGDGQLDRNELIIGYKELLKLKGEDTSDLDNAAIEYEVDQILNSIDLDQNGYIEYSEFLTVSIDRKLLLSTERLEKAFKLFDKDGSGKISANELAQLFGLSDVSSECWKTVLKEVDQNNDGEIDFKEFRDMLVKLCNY
SMILES,growth inhibition [1],inhibition [2],inhibition [3] [%],growth inhibition [4],outcome [5],outcome [6],outcome [7],outcome [8]
CN(C)CCOc1ccc2c(c1)CN(C)CC2c1ccccc1 (stereo not given),-1%,15%,-2,91% (active),inactive,inactive,inactive,inactive
O=C(/C=C/c1ccc(Cl)c(Cl)c1)NCCCCCN1CCCC(C(=O)Nc2ccc(F)c(Cl)c2)C1 (stereo not given),2%,28%,1,99% (active),inactive,inactive,inactive,inactive
O=S(=O)(NCCN1CCCC1)c1cccc(-c2ccc(CNC3Cc4ccccc4C3)cc2)c1,74% (active),79% (active),-4,99% (active),inactive,inactive,inactive,inactive
COc1ccc2nccc(CCC3(O)CCC(NCc4cc5c(cc4F)SCC(=O)N5)CC3)c2c1 (stereo not given),48%,9%,-2,87% (active),inactive,inactive,inactive,inactive
Nc1nc(F)nc2nc[nH]c12,25%,78% (active),-2,89% (active),inactive,inactive,inactive,inactive
COc1cc2c(cc1S(=O)(=O)c1ccc(OCc3ccc(Cl)cc3)cc1)CCN(Cc1ccc(NC(C)=O)s1)CC2,-3%,3%,-2,89% (active),inactive,inactive,inactive,inactive
COc1cc(NC(=O)c2ccc(-c3ccc(C(C)=O)cc3)s2)ccc1OCCN1CCCC1,63% (active),31%,3,100% (active),inactive,inactive,inactive,inactive
O=C(/C=C/c1ccc(Cl)c(Cl)c1)N1CCC(NCc2c[nH]c3ccccc23)CC1,4%,36%,-2,94% (active),inactive,inactive,inactive,inactive
CC(C)NCc1ccc(-c2ccc(-c3nc4ccc(C(F)(F)F)cc4[nH]3)cc2)cc1,98% (active),16%,0,100% (active),inactive,inactive,inactive,inactive
c1ccc(CCNc2ncnc3c2[nH]c2ccccc23)cc1,94% (active),50% (active),-1,95% (active),inactive,inactive,inactive,inactive
O=[N+]([O-])c1ccc(NC(=NCCOc2ccccc2)Nc2ccccc2Br)c(O)c1,70% (active),6%,-9,88% (active),inactive,inactive,inactive,inactive
CC(C)(C)c1ccc(NC(=O)c2cccc(CN3CCCN(Cc4cccc(Cl)c4)CC3)c2)cc1,30%,61% (active),3,85% (active),inactive,inactive,inactive,inactive
Cc1ccccc1C1CCN(C2CCC(NC(=O)/C=C/c3ccc(F)c(F)c3)CC2)CC1 (stereo not given),7%,34%,-1,93% (active),inactive,inactive,inactive,inactive
COc1ccc2ncc(F)c(CCN3CCC(CNCc4cccc5c4OCO5)CC3)c2n1,37%,39%,-2,93% (active),inactive,inactive,inactive,inactive
CCOc1cc(C)ccc1N1CCN(CCN2CCC(NC(=O)c3ccc(-c4ccc(C#N)cc4)cc3)CC2)CC1,3%,9%,-1,84% (active),inactive,inactive,inactive,inactive
OCC1CCN(Cc2ccc(-c3ccc(-c4nc5ccccc5[nH]4)cc3)cc2)CC1,84% (active),37%,1,100% (active),inactive,inactive,inactive,inactive
CCN(CC)CCOc1ccc(C(O)(C#CC(O)(c2ccc(OCCN(CC)CC)cc2)c2ccc([N+](=O)[O-])cc2)c2ccc([N+](=O)[O-])cc2)cc1 (stereo not given),97% (active),55% (active),3,98% (active),inactive,inactive,inactive,inactive
CN1CCN(CC(=O)Nc2ccc(-c3csc(-c4nc5ccccc5[nH]4)c3)cc2)CC1,46%,6%,-4,99% (active),inactive,inactive,inactive,inactive
COc1ccc(CNCc2cccc(-c3cccc(-c4nc5ccc(C(F)(F)F)cc5[nH]4)c3)c2)cc1,91% (active),40%,4,100% (active),inactive,inactive,inactive,inactive
O=C(NC1CCN(c2ccnc3cc(Cl)ccc23)C1)c1ccc(F)cc1 (stereo not given),97% (active),26%,4,94% (active),inactive,inactive,inactive,inactive

SMILES,growth inhibition [1],inhibition [2],inhibition [3] [%],growth inhibition [4],outcome [5],outcome [6],outcome [7],outcome [8]
O=C(/C=C/c1ccc(Cl)cc1)NCCCCCN1CCC(C(=O)Nc2ccc(Cl)cc2)CC1,-1%,27%,8,99% (active),inactive,inactive,inactive,inactive
NCC1CCCN1Cc1ccc(-c2ccc(-c3nc4ccc(C(F)(F)F)cc4[nH]3)s2)cc1 (stereo not given),97% (active),31%,-3,102% (active),inactive,inactive,inactive,inactive
Cc1cc(NC(=O)c2ccco2)ccc1OC1CCN(Cc2ccccc2)CC1,95% (active),3%,-9,93% (active),inactive,inactive,inactive,inactive
COc1ccc(CC(=O)NC(CCN2CCC3(CCc4ccccc43)CC2)c2ccc(Cl)c(Cl)c2)cc1 (stereo not given),75% (active),28%,-1,90% (active),inactive,inactive,inactive,inactive
Clc1ncnc2scc(-c3ccc(Br)cc3)c12,96% (active),-3%,-2,95% (active),inactive,inactive,inactive,inactive
CC(=O)c1c[nH]c(C(=O)Nc2ccc(-c3cn4ccccc4n3)cc2)c1,95% (active),20%,4,98% (active),inactive,inactive,inactive,inactive
O=C(NC1CC1)c1ccc(N2CCCC(COc3ccc4c(c3)CCCC4)C2)nc1 (stereo not given),65% (active),-5%,-5,85% (active),inactive,inactive,inactive,inactive
C=CCOC(=O)N1CCC(CNCc2ccc(-c3cccc(-c4nc5ccccc5[nH]4)c3)cc2)C1 (stereo not given),50% (active),39%,2,100% (active),inactive,inactive,inactive,inactive
O=C(Nc1ccc(-c2cccc(-c3nc4ccc(F)cc4[nH]3)c2)cc1)c1ccncc1,18%,58% (active),-5,96% (active),inactive,inactive,inactive,inactive
COc1ccc(-c2nc(NC(=O)CSc3ccccc3)sc2C)cc1,31%,6%,2,94% (active),inactive,inactive,inactive,inactive
O=C(NC1CC1)c1cnc(N2CCC(COc3cccc(F)c3)CC2)c(Cl)c1,87% (active),1%,5,89% (active),inactive,inactive,inactive,inactive
N#Cc1ccc(OCCN(Cc2ccccc2C(F)(F)F)c2ccc(C#N)c(C(F)(F)F)c2)cc1,84% (active),69% (active),1,101% (active),inactive,inactive,inactive,inactive
Oc1cc(Nc2ccnc3cc(-c4cccc(CN5CCCCC5)c4)ccc23)c(F)cc1Cl,101% (active),21%,-3,101% (active),inactive,inactive,inactive,inactive
CC(C)CNCc1ccc(-c2cccc(CN(CCCN3CCN(C)CC3)C(=O)/C=C/c3ccccc3)c2)cc1,93% (active),43%,0,95% (active),inactive,inactive,inactive,inactive
CCOc1cc(CC)ccc1C1CCN(CCN2CCC(NC(=O)c3ccc(-c4ccc(C#N)cc4)cc3)CC2)CC1,71% (active),32%,6,100% (active),inactive,inactive,inactive,inactive
COc1ccc(CCNCC(O)c2cccc(Br)c2)c(Cl)c1OC (stereo not given),70% (active),18%,0,87% (active),inactive,inactive,inactive,inactive
COc1cc(-c2cc(-c3ccc(OCCN(C)C)cc3)[nH]c2-c2ccncc2)ccc1Cl,100% (active),28%,-2,101% (active),inactive,inactive,inactive,inactive
CCCC(CNCc1cccc(SC(F)(F)F)c1)CNc1cc(=O)c2ccccc2[nH]1 (stereo not given),87% (active),5%,5,101% (active),inactive,inactive,inactive,inactive
Cc1cc(Cc2ccc(S(=O)(=O)c3cc4c(cc3O)CCN(C)CC4)cc2)ccc1Cl,12%,7%,0,96% (active),inactive,inactive,inactive,inactive
CCNc1cc(C(=O)N[C@@H](Cc2ccccc2)[C@H](O)CN[C@H](C)C(C)(C)C)cc(N2CCCCS2(=O)=O)c1,41%,4%,-2,95% (active),inactive,inactive,inactive,inactive
